Active and inactive are the calls of the source. Rule for the calls: active = hit-call score of the fitted dose curve at least 0.9, where 1 is the maximum; inactive = score below 0.9.
What follows are molecules tested on Cytochrome P450 (CYP24A1_1), CYP24A1 (gene 1591) (assay: LTEA_HepaRG_CYP24A1_1: Life Technologies and Expression Analysis (LTEA) Assay for Cytochrome P450 (CYP24A1_1) using HepaRG (AID 2283671)). Details: mRNA level, 48 h; actives raise or lower the signal.
Experimental: LTEA_HepaRG is a cell based, multiplexed-readout assay that uses HepaRG, a human liver cell line, with measurements taken at 48 hours after chemical dosing on a 96-well plate.LTEA_HepaRG_CYP24A1_1 is one of 102 assay component(s) measured in the LTEA HepaRG cell culture assay. It is a marker of NR mediated metabolism.Data from the assay component LTEA_HepaRG_CYP24A1_1 was analyzed into 1 endpoint. This assay endpoint, LTEA_HepaRG_CYP24A1_1, was analyzed with bidirectional fitting relative to DMSO as the negative control and baseline of activity. Using a type of inducible reporter, measures of mRNA induction for gain or loss-of-signal activity can be used to understand regulation of transcription factor activity. To generalize the intended target to other relatable targets, this assay endpoint is annotated to the cyp intended target family, where the subfamily is xenobiotic metabolism.
A total of 1060 chemcials from the ToxCast library were tested in eight-point concentration-response experiments. Cell culture and cytotoxicity assays were conducted at Thermo Fisher Scientific's Custom Services facility (Madison, WI). A single lot of human HepaRG cells (Thermo Fisher Scientific, Frederick, MD) was used for the cell culture experiments. 96-well format collagen type I coated plates of human HepaRG cells were prepared using established methods. Briefly, cryopreserved HepaRG cells were thawed, plated at a density of approximately 100,000 cells/well in HepaRG Thaw, Plate, and General Purpose media (HPRG770, Thermo Fisher Scientific), and incubated for 48 hours. 0.5% DMSO was selected as vehicle control to balance the requisite need of DMSO in HepaRG cultures to maintain differentiation (for example, baseline metabolism, proportions of hepatocytes vs. cholangiocytes), while enabling further hepatic receptor pathway activation (for example, PXR and CAR) in response to chemical exposure. 48 hours after plating, the culture medium was replaced with HepaRG Serum-Free Incudtion Media. Cells were exposed to each test chemical in duplicate and maintained in CO2 incubators for another 48 hours. Chemical plates were thawed to room temperature and 200x concentrations of treatment groups were prepared. 8-point conentration-reponse curves were made with the highest exposure at 100 uM, followed by half-log dilutions, all in 0.5% DMSO. Each test plate contained variouse controls, induction positive controls (1mM phenobarbital), cytotoxicity positive controls ([…] aflatoxin B1), vehicle controls (0.5% DMSO), and total lysis controls (0.5% DMSO). Cell morphology images were taken using an Essen IncuCyte FLR automated microscope, with six 96-well plates imaged in about 24 minutes. Images were captured and exported and JPEG files. Spent culture media was transfered to black-well plates for the LDH assay, and remaining media was sorted at -80 C for later use. Cells were treated with RLT buffer and frozen until shipped for gene expression analysis. Total RNA was isolated from the cell suspension in 75 uL of Buffer RLT (Qiagen, Germantown, MD 20874) by Quintiles/Expression Analysis (Durham, NC) using a custom isolation procedure. Total RNA from each plate well was transferred to a preamplification plate. Fluidigm's 96.96 Dynamic ArrayTM (Fluidigm, Amsterdam, the Netherlands) technology was used for gene expression analyses by quantitative reverse transcription polymerase chain reaction (qRT-PCR, performed by Quintiles/Expression Analysis, Durham, NC)89. Standard TaqManTM Assays (Applied Biosystems/ThermoFisher Scientific, Foster City, CA) were used to assess the expression of 93 genes selected based on their selectivity and sensitivity to important hepatic receptors known to be modulated by environmental chemicals; importance in human hepatocyte functionality; and hepatotoxicity. […]

SMILES	outcome
ClC1C(Cl)C(Cl)C(Cl)C(Cl)C1Cl (stereo not given)	inactive
CCCN(CCOc1c(Cl)cc(Cl)cc1Cl)C(=O)n1ccnc1	inactive
N#Cc1c(Cl)c(Cl)c(Cl)c(C#N)c1Cl	inactive
CN1CSC(=S)N(C)C1	inactive
O=C1c2ccccc2C(=O)N1SC(Cl)(Cl)Cl	inactive
CCCN(CCC)c1c([N+](=O)[O-])cc(C(F)(F)F)cc1[N+](=O)[O-]	inactive
CC1(C)C(C=C(Cl)Cl)C1C(=O)OC(C#N)c1ccc(F)c(Oc2ccccc2)c1 (stereo not given)	inactive
Cc1[nH]c(=O)n(C(C)(C)C)c(=O)c1Cl	inactive
CCOC1Oc2ccc(OS(C)(=O)=O)cc2C1(C)C (stereo not given)	inactive
CCC(C)Nc1c([N+](=O)[O-])cc(C(C)(C)C)cc1[N+](=O)[O-] (stereo not given)	inactive

Reference: PubChem BioAssay (EPA / NIEHS)
